Test results published in PubChem BioAssay (NCI).
Compounds without any hit were thinned out: in the full panel of roughly 83,000, 20% have a hit.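 A percent growth of 40 corresponds to 60% growth inhibition; 0 means no net growth; -100 means all cells died. Active threshold: below 10.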 Unmarked numbers belong to inactive results. Calls of active or inactive are those of the source.

Each compound was assayed on HL-60(TB) leukemia (assay: NCI-60 one-dose screen, 48 h (100 = growth as untreated, 0 = no growth, -100 = all killed)). Conditions: 10 µM unless noted.

**Q.** For O=C(Nc1ncc(Cc2ccccc2)s1)c1cc(-c2ccccc2)nc2ccccc12, which growth is on record?
**A.** 99.2%

**Q.** Which growth does the source give for NC(=O)c1cccc(-n2ccc3cc(NC(=O)Nc4cc(C(F)(F)F)cc(C(F)(F)F)c4)ccc32)n1 here?
**A.** 39.3%

**Q.** How did the growth turn out when CSc1ccc2c3c(n(C[C@H](O)CO)c(=O)c2c1)-c1ccccc1C3=O was run?
**A.** -12.2% (active)

**Q.** How did the growth turn out when COc1cc(C(=O)NNC(=O)c2ccccc2C(=O)O)cc(OC)c1OC was run?
**A.** 5.84% (active)

**Q.** For CCn1cc(/C=C2\Oc3cc(OCC#N)ccc3C2=O)c2cc(OC)ccc21, which growth is on record?
**A.** -31% (active)

**Q.** For C=CC(=O)N1CCC(Oc2cc3c(Nc4ccc(Cl)c(Cl)c4F)ncnc3cc2OC)CC1, which growth is on record?
**A.** 24.7%

**Q.** For Cc1c(-c2ccccc2)[nH]c2ccccc12, which growth is on record?
**A.** 106%

**Q.** For C=CN(C(=O)N1CCN(c2cc3c(cc2F)c(=O)c(C(=O)O)cn3C2CC2)CC1)c1nc(-c2ccc(C)cc2)cs1, which growth is on record?
**A.** -27.2% (active)

**Q.** With O=C(CCCCCCN1CC(=O)N2[C@H](c3ccc(Br)cc3)c3[nH]c4ccccc4c3C[C@@H]2C1=O)NO as the compound, how does the growth read?
**A.** 5.8% (active)

**Q.** For COc1ccc2c(c1)cn1c3ccc(O)cc3nc(N)c21, which growth is on record?
**A.** -15.8% (active)

**Q.** For CCOC(=O)/C(=C/CC/C(C)=C/CC/C(C)=C/CCc1ccoc1)CC(=O)N1CCCCC1, which growth is on record?
**A.** -35.2% (active)

**Q.** For CCC(c1cccc(Br)c1)C(C(=O)O)c1ccc(OC)cc1 (centres undefined), which growth is on record?
**A.** 96.2%

**Q.** Which growth does the source give for O=C1/C(=C/c2ccccc2[N+](=O)[O-])COc2ccc(O)cc21 here?
**A.** -8.06% (active)

**Q.** Which growth does the source give for NC(=S)NN=C1CCCC1 here?
**A.** 95.1%

**Q.** For COc1ccc(-c2csc(NC(=O)CO[N+](=O)[O-])n2)cc1, which growth is on record?
**A.** 107%

**Q.** With COc1cc(C(=O)c2c(N)ncn2-c2ccccc2)cc(OC)c1OC as the compound, how does the growth read?
**A.** 77.5%

**Q.** How did the growth turn out when COc1cc(/C=C2\CCCC3=C2NC(C)=NC3c2cc(OC)c(OC)c(OC)c2)cc(OC)c1OC (centres undefined) was run?
**A.** -4.1% (active)

**Q.** For O=C(/C=C/c1ccccc1)c1ccccc1O, which growth is on record?
**A.** 24.1%

**Q.** COc1cc2c(c(OC)c1O)C(=O)C(OC)C(c1ccc(O)c(O)c1)O2 (centres undefined) was tested. Which growth did it give?
**A.** -28.6% (active)

**Q.** With O=C(Nc1ccccc1-c1nc2ccccc2c(=O)[nH]1)c1cc2ccccc2[nH]1 as the compound, how does the growth read?
**A.** 65.5%

**Q.** How did the growth turn out when Cc1ccc(S(=O)(=O)NCCNc2cc(-c3cn(C(C)(C)C)nc3-c3cccc(O)c3)ccn2)cc1 was run?
**A.** 65.8%

**Q.** CCn1c(-c2nonc2Nc2ccc(OC)cc2)nc2ccccc21 was tested. Which growth did it give?
**A.** 128%

**Q.** For O=c1cc(-c2ccccc2)[nH]c2ncc(-c3ccc(F)cc3)n12, which growth is on record?
**A.** 18.9%

**Q.** For COc1ccc2nc3cc(Cl)ccc3c(NCCCCCN3CCCCC3)c2c1, which growth is on record?
**A.** -42.2% (active)

**Q.** Which growth does the source give for CN1CCN(C(=O)c2cc(-c3ccc4ncnc(N5CCc6cc(F)c(Cl)cc65)c4c3)cnc2N)CC1 here?
**A.** -32.5% (active)

**Q.** CN(C)Cc1cc(C(C)(C)C)cc(Br)c1O was tested. Which growth did it give?
**A.** 123%

**Q.** CCOC(=O)c1sc(NC(=O)COc2ccc(/C=C3\Cc4ccc(Cl)cc4C3=O)cc2)nc1C was tested. Which growth did it give?
**A.** 98%

**Q.** How did the growth turn out when CCCCNC1=C(OCC)C(=O)c2ccccc2C1=O was run?
**A.** 101%

**Q.** With COc1ccccc1/C=N\N/C(N)=N\N=C\c1ccccc1OC as the compound, how does the growth read?
**A.** -25.9% (active)

**Q.** How did the growth turn out when CNC(=O)c1ccccc1Sc1ccc2c(/C=C/c3ccccn3)n[nH]c2c1 was run?
**A.** 12.6%

**Q.** For COc1cc(/C=C2\C=C(c3ccccc3)N(CCc3ccccc3)C2=O)cc(OC)c1OC, which growth is on record?
**A.** 80.3%

**Q.** With N#Cc1cc(-c2nc3ccccc3s2)c(=O)n(NS(=O)(=O)c2ccccc2)c1N as the compound, how does the growth read?
**A.** 103%

**Q.** Which growth does the source give for COC(=O)C(OC(C)=O)C(OC(C)=O)c1ccc(OC)c(OC)c1 (centres undefined) here?
**A.** 81.3%

**Q.** CCC(=O)Oc1ccc(OC)cc1 was tested. Which growth did it give?
**A.** 82.6%

**Q.** Which growth does the source give for Oc1ccc(C#CCOc2ccccc2)cc1CNCCN(Cc1ccccn1)Cc1ccccn1 here?
**A.** -13.6% (active)

**Q.** How did the growth turn out when COc1cc(/C=C\C(C)=N\Nc2ccccc2)ccc1O was run?
**A.** 3.74% (active)

**Q.** For Cc1sc2nc(NCc3ccccc3)[nH]c(=O)c2c1C, which growth is on record?
**A.** 22.4%

**Q.** For COc1ccc(-c2csc(NC(=O)Nc3nc(-c4ccc(OC)cc4)cs3)n2)cc1, which growth is on record?
**A.** 80.6%

**Q.** For COc1ccc(Oc2c(I)cc(CC(NC(C)=O)C(=O)O)cc2I)cc1 (centres undefined), which growth is on record?
**A.** 86.3%
